Laboratory results reported in the supplement of paper PMC8728848.
Shown is part of a subset that was picked to be rich in the strongest signals.

Assays:
Assay in all cases: glycan array binding signal (z-score within array); higher = stronger binding
Conditions in all cases: glycan notation: IUPAC condensed, linker removed
[1] = target: Fuc(a1-2)Gal(b1-3)GlcNAc(b1-2)Man(a1-3)[Fuc(a1-2)Gal(b1-3)GlcNAc(b1-2)Man(a1-6)]Man(b1-4)GlcNAc(b1-4)GlcNAc
In short: (§1)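 Columns mapping to the same glycan were averaged after glycan names were converted to IUPAC-condensed notation. The data come from 3228 arrays in the Consortium for Functional Glycomics database, limited to those with an available protein sequence. Binding is reported as a within-array Z-score averaged across arrays of one protein sequence and across linkers.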

[2] = target: Fuc(a1-2)Gal(b1-3)GlcNAc(b1-3)[Gal(b1-4)[Fuc(a1-3)]GlcNAc(b1-6)]Gal(b1-4)Glc
In short: as §1

[3] = target: Fuc(a1-2)Gal(b1-3)[Fuc(a1-4)]GlcNAc(b1-2)Man(a1-3)[Fuc(a1-2)Gal(b1-3)[Fuc(a1-4)]GlcNAc(b1-2)Man(a1-6)]Man(b1-4)GlcNAc(b1-4)GlcNAc
In short: as §1

Fuc(a1-2)Gal(b1-4)GlcNAc = target: Fuc(a1-2)Gal(b1-4)GlcNAc
In short: as §1

Fuc(a1-2)Gal6S(b1-4)Glc = target: Fuc(a1-2)Gal6S(b1-4)Glc
In short: as §1

Fuc(a1-2)[Gal(a1-3)]Gal = target: Fuc(a1-2)[Gal(a1-3)]Gal
In short: as §1

[4] = target: Fuc(a1-2)[Gal(a1-3)]Gal(b1-4)[Fuc(a1-3)]Glc
In short: as §1

[5] = target: Fuc(a1-2)[GalNAc(a1-3)]Gal(b1-3)GalNAc(a1-3)[Fuc(a1-2)]Gal(b1-4)GlcNAc
In short: as §1

[6] = target: Fuc(a1-2)[GalNAc(a1-3)]Gal(b1-3)GalNAc(b1-3)Gal(a1-4)Gal(b1-4)Glc
In short: as §1

[7] = target: Fuc(a1-2)[GalNAc(a1-3)]Gal(b1-4)Glc
In short: as §1

[8] = target: Fuc(a1-2)[GalNAc(a1-3)]Gal(b1-4)GlcNAc(b1-2)Man(a1-3)[Fuc(a1-2)[GalNAc(a1-3)]Gal(b1-4)GlcNAc(b1-2)Man(a1-6)]Man(b1-4)GlcNAc(b1-4)GlcNAc
In short: as §1

[9] = target: Fuc(a1-2)[GalNAc(a1-3)]Gal(b1-4)GlcNAc(b1-3)Gal(b1-4)GlcNAc(b1-3)Gal(b1-4)GlcNAc
In short: as §1

[10] = target: Fuc(a1-2)[GalNAc(a1-3)]Gal(b1-4)GlcNAc(b1-3)[Fuc(a1-2)[GalNAc(a1-3)]Gal(b1-4)GlcNAc(b1-6)]GalNAc
In short: as §1

[11] = target: Fuc(a1-2)[GalNAc(a1-4)]Gal(b1-4)GlcNAc
In short: as §1

[12] = target: Fuc(a1-3)[Gal(b1-4)]GlcNAc(b1-4)Gal(b1-4)[Fuc(a1-3)]GlcNAc(b1-4)Gal(b1-4)[Fuc(a1-3)]GlcNAc
In short: as §1

Gal(a1-4)GlcNAc = target: Gal(a1-4)GlcNAc
In short: as §1

Gal(b1-2)Gal = target: Gal(b1-2)Gal
In short: as §1

Gal(b1-3)GalNAc = target: Gal(b1-3)GalNAc
In short: as §1

[13] = target: Gal(b1-3)GlcNAc(b1-2)[Gal(b1-3)GlcNAc(b1-6)]Man(a1-6)[Gal(b1-3)GlcNAc(b1-2)Man(a1-3)]Man(b1-4)GlcNAc(b1-4)GlcNAc
In short: as §1

[14] = target: Gal(b1-3)GlcNAc(b1-6)GalNAc
In short: as §1

[15] = target: Gal(b1-3)[Neu5Ac(a2-6)]GalNAc
In short: as §1

Gal(b1-4)Glc = target: Gal(b1-4)Glc
In short: as §1

[16] = target: Gal(b1-4)GlcNAc(b1-2)Man(a1-3)[Gal(b1-4)GlcNAc(b1-2)Man(a1-6)]Man(b1-4)GlcNAc(b1-4)GlcNAc
In short: as §1

[17] = target: Gal(b1-4)GlcNAc(b1-2)Man(a1-3)[GlcNAc(b1-4)][Gal(b1-4)GlcNAc(b1-2)Man(a1-6)]Man(b1-4)GlcNAc(b1-4)GlcNAc
In short: as §1

[18] = target: Gal(b1-4)GlcNAc(b1-2)Man(a1-6)[GlcNAc(b1-2)Man(a1-3)]Man(b1-4)GlcNAc(b1-4)GlcNAc
In short: as §1

[19] = target: Gal(b1-4)GlcNAc(b1-3)[Gal(b1-4)GlcNAc(b1-6)]Gal(b1-4)GlcNAc
In short: as §1

Gal3S(b1-4)GlcNAc = target: Gal3S(b1-4)GlcNAc
In short: as §1

Gal4S(b1-4)GlcNAc = target: Gal4S(b1-4)GlcNAc
In short: as §1

GalNAc(a1-3)Gal = target: GalNAc(a1-3)Gal
In short: as §1

GalNAc(a1-3)GalNAc = target: GalNAc(a1-3)GalNAc
In short: as §1

[20] = target: GalNAc(a1-3)GalNAc(b1-3)Gal(a1-4)Gal(b1-4)Glc
In short: as §1

[21] = target: GalNAc(a1-3)GalNAc(b1-3)Gal(a1-4)Gal(b1-4)GlcNAc
In short: as §1

GalNAc(b1-3)GalNAc = target: GalNAc(b1-3)GalNAc
In short: as §1

Glc(b1-4)Glc = target: Glc(b1-4)Glc
In short: as §1

GlcA(b1-6)Gal = target: GlcA(b1-6)Gal
In short: as §1

[22] = target: GlcNAc(a1-3)Gal(b1-4)GlcNAc
In short: as §1

[23] = target: GlcNAc(a1-4)Gal(b1-4)GlcNAc(b1-3)Gal(b1-4)GlcNAc
In short: as §1

[24] = target: GlcNAc(a1-4)Gal(b1-4)GlcNAc(b1-3)Gal(b1-4)GlcNAc(b1-3)Gal(b1-4)GlcNAc
In short: as §1

[25] = target: GlcNAc(a1-6)Gal(b1-4)GlcNAc
In short: as §1

[26] = target: GlcNAc(b1-3)Gal(b1-4)GlcNAc(b1-3)Gal(b1-4)GlcNAc(b1-2)Man(a1-3)[GlcNAc(b1-3)Gal(b1-4)GlcNAc(b1-3)Gal(b1-4)GlcNAc(b1-2)Man(a1-6)]Man(b1-4)GlcNAc(b1-4)[Fuc(a1-6)]GlcNAc
In short: as §1

Kdn(a2-3)Gal(b1-3)GalNAc = target: Kdn(a2-3)Gal(b1-3)GalNAc
In short: as §1

Kdn(a2-3)Gal(b1-4)Glc = target: Kdn(a2-3)Gal(b1-4)Glc
In short: as §1

Kdn(a2-6)Gal(b1-4)GlcNAc = target: Kdn(a2-6)Gal(b1-4)GlcNAc
In short: as §1

Man(a1-2)Man(a1-3)Man = target: Man(a1-2)Man(a1-3)Man
In short: as §1

[27] = target: Neu5Ac(a2-3)Gal(b1-4)GlcNAc6S
In short: as §1

[28] = target: Neu5Ac(a2-3)Gal(b1-4)[Fuc(a1-3)]GlcNAc(b1-3)Gal(b1-4)[Fuc(a1-3)]GlcNAc(b1-3)Gal(b1-4)[Fuc(a1-3)]GlcNAc
In short: as §1

[29] = target: Neu5Ac(a2-6)Gal(b1-4)GlcNAc(b1-2)Man(a1-3)[Man(a1-6)]Man(b1-4)GlcNAc(b1-4)GlcNAc
In short: as §1

[30] = target: Neu5Ac(a2-6)Gal(b1-4)GlcNAc(b1-2)Man(a1-6)Man(b1-4)GlcNAc(b1-4)GlcNAc
In short: as §1

[31] = target: Neu5Ac(a2-6)Gal(b1-4)GlcNAc(b1-2)Man(a1-6)[GlcNAc(b1-2)Man(a1-3)]Man(b1-4)GlcNAc(b1-4)GlcNAc
In short: as §1

[32] = target: Neu5Ac(a2-6)Gal(b1-4)GlcNAc(b1-3)Gal(b1-4)GlcNAc(b1-6)[Gal(b1-3)]GalNAc
In short: as §1

[33] = target: Neu5Ac(a2-6)Gal(b1-4)GlcNAc(b1-3)Gal(b1-4)[Fuc(a1-3)]GlcNAc(b1-3)Gal(b1-4)[Fuc(a1-3)]GlcNAc
In short: as §1

[34] = target: Neu5Ac(a2-6)Gal(b1-4)GlcNAc(b1-3)[Neu5Ac(a2-6)Gal(b1-4)GlcNAc(b1-6)]GalNAc
In short: as §1

[35] = target: Neu5Ac(a2-6)Gal(b1-4)GlcNAc(b1-6)[Gal(b1-3)]GalNAc
In short: as §1

[36] = target: Neu5Ac(a2-6)GalNAc(b1-4)GlcNAc6S
In short: as §1

[37] = target: Neu5Ac(a2-8)Neu5Ac(a2-3)Gal(b1-3)GalNAc(b1-4)[Neu5Ac(a2-8)Neu5Ac(a2-3)]Gal(b1-4)Glc
In short: as §1

Neu5Gc(a2-3)Gal(b1-4)Glc = target: Neu5Gc(a2-3)Gal(b1-4)Glc
In short: as §1

B1: HPAIIITrx (Helix pomatia), Q1KM18 (protein)
chain: MLFVTIISLGLLAIVHGQCALKTIAFSAAIDREQTFDANQVVIYDIVITNHGNAYDNSTGLFTAPVDGMYSFQLNLLTIKEKEGWLELVHNGQLKVSVYAKQDSTYDSSSNSVIIKMKEGDRVNVRAHKKSGLFGRDDELYNTFSGHFLSGL
glycan array binding signal (z-score) [1]: 3.03
glycan array binding signal (z-score) [2]: -0.143
glycan array binding signal (z-score) [3]: 3.07
glycan array binding signal (z-score) (Fuc(a1-2)Gal(b1-4)GlcNAc): -0.3
glycan array binding signal (z-score) (Fuc(a1-2)Gal6S(b1-4)Glc): -0.211
glycan array binding signal (z-score) (Fuc(a1-2)[Gal(a1-3)]Gal): -0.256
glycan array binding signal (z-score) [4]: -0.413
glycan array binding signal (z-score) [5]: 4.37
glycan array binding signal (z-score) [6]: 3.47
glycan array binding signal (z-score) [7]: 2.02
glycan array binding signal (z-score) [8]: 6.33
glycan array binding signal (z-score) [9]: 2.94
glycan array binding signal (z-score) [10]: 3.2
glycan array binding signal (z-score) [11]: 3.52
glycan array binding signal (z-score) [12]: -0.564
glycan array binding signal (z-score) (Gal(a1-4)GlcNAc): -0.387
glycan array binding signal (z-score) (Gal(b1-2)Gal): 0.163
glycan array binding signal (z-score) (Gal(b1-3)GalNAc): -0.149
glycan array binding signal (z-score) [13]: -0.132
glycan array binding signal (z-score) [14]: -0.368
glycan array binding signal (z-score) [15]: -0.314
glycan array binding signal (z-score) (Gal(b1-4)Glc): -0.056
glycan array binding signal (z-score) [16]: -0.38
glycan array binding signal (z-score) [17]: -0.402
glycan array binding signal (z-score) [18]: -0.301
glycan array binding signal (z-score) [19]: -0.21
glycan array binding signal (z-score) (Gal3S(b1-4)GlcNAc): -0.024
glycan array binding signal (z-score) (Gal4S(b1-4)GlcNAc): -0.358
glycan array binding signal (z-score) (GalNAc(a1-3)Gal): 2.5
glycan array binding signal (z-score) (GalNAc(a1-3)GalNAc): 3.35
glycan array binding signal (z-score) [20]: 5.39
glycan array binding signal (z-score) [21]: 4.56
glycan array binding signal (z-score) (GalNAc(b1-3)GalNAc): -0.254
glycan array binding signal (z-score) (Glc(b1-4)Glc): -0.122
glycan array binding signal (z-score) (GlcA(b1-6)Gal): -0.196
glycan array binding signal (z-score) [22]: 0.416
glycan array binding signal (z-score) [23]: 1.69
glycan array binding signal (z-score) [24]: 2.06
glycan array binding signal (z-score) [25]: -0.341
glycan array binding signal (z-score) [26]: -0.228
glycan array binding signal (z-score) (Kdn(a2-3)Gal(b1-3)GalNAc): -0.152
glycan array binding signal (z-score) (Kdn(a2-3)Gal(b1-4)Glc): 0.214
glycan array binding signal (z-score) (Kdn(a2-6)Gal(b1-4)GlcNAc): -0.263
glycan array binding signal (z-score) (Man(a1-2)Man(a1-3)Man): -0.321
glycan array binding signal (z-score) [27]: -0.337
glycan array binding signal (z-score) [28]: 0.089
glycan array binding signal (z-score) [29]: -0.533
glycan array binding signal (z-score) [30]: -0.31
glycan array binding signal (z-score) [31]: -0.492
glycan array binding signal (z-score) [32]: -0.292
glycan array binding signal (z-score) [33]: -0.392
glycan array binding signal (z-score) [34]: -0.408
glycan array binding signal (z-score) [35]: -0.3
glycan array binding signal (z-score) [36]: -0.278
glycan array binding signal (z-score) [37]: -0.38
glycan array binding signal (z-score) (Neu5Gc(a2-3)Gal(b1-4)Glc): -0.237
